In PubChem BioAssay AID431 (Sanford-Burnham Center for Chemical Genomics, 2006):
In all, about 63,000 compounds went through this assay and about 1,100 (1.7%) were called active. The sample as a whole holds a higher share of actives than the screen did. Entries with a potency or affinity are not part of this list. A number with no mark means an inactive call.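 How the source made its calls: active means compounds whose percent cytotoxicity in the single-dose primary screen, scaled between solvent and toxic-drug controls, exceeds 50; inactive means the rest.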

Test: cytotoxicity in KRAS-transformed pancreatic duct cells, primary screen, cell-based, fluorescence, HTS (AID 431);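 further: 0% = DMSO solvent wells and 100% = doxorubicin-treated wells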
Conditions: HPDE-C7K KRASV12 cells, Alamar Blue viability, 48 h; at 10 µM; active compounds read high

SMILES | cytotoxicity
O=C(CN(C1CCCCC1)S(=O)(=O)c1ccc(Cl)cc1)NCc1cccnc1 | -28.1%
Cc1ccc2nc(N3CCC(C(=O)O)CC3)nc(-c3ccccc3)c2c1 | 1%
Cc1ccc(O)c(-c2cc(C(=O)Nc3ccc(S(=O)(=O)N4CC(C)OC(C)C4)cc3)[nH]n2)c1 (stereo not drawn) | -13.4%
c1ccc2c(c1)oc1c(Nc3ccc4c(c3)OCO4)ncnc12 | -23.6%
CCc1cc2c(N3CCN(c4ccccc4)CC3)ncnc2s1 | 91.1% (active)
Cc1cc(-c2ccco2)n2c(nc3ccccc32)c1C#N | 18.2%
O=C(Nc1ccc(-c2nc3ccccc3o2)cc1)c1ccc2c(c1)OCO2 | 2%
CCn1c(SCC(=O)Nc2ccc(S(N)(=O)=O)cc2)nnc1-c1cccc(OC)c1 | 6.1%
COc1ccc(-c2nc(C#N)c(NCCCN3CCOCC3)o2)cc1 | 0.5%
COc1ccc(N2CCN(CCCNC(=O)CCCn3c(=O)[nH]c4ccsc4c3=O)CC2)cc1 | 10.4%
CCOC(=O)C1CCN(c2cc(=O)n(Cc3ccc(F)cc3)c(=O)[nH]2)CC1 | -12.8%
N#CC1=C(N)Oc2cc(O)ccc2C1c1ccccc1 (stereo not drawn) | 1.7%
COc1ccc(CNc2oc(-c3ccccc3)nc2C#N)cc1 | 3.8%
Cc1ccc(Nc2cccccc2=O)cc1 | -1.6%
Cc1ccc2nc(-c3ccccn3)cc(C(=O)N3CCN(c4ncccn4)CC3)c2c1 | 13.2%
C=CCn1c(SCC(=O)Nc2cc3oc4ccccc4c3cc2OC)nnc1-c1cnccn1 | 50.9% (active)
CCCCCC(=O)N(CN1C(=O)CCC1=O)c1ccccc1 | -8.7%
O=C(Oc1cccc2cccnc12)c1cccc(-n2cnnn2)c1 | 23.3%
COc1ccc(-c2cc(C(F)(F)F)n3nc(C(=O)Nc4cc(C)on4)cc3n2)cc1OC | 8.1%
Cc1cccnc1Nc1nc(-c2ccc(O)cc2O)cs1 | 78% (active)
COc1ccc(OC)c(Nc2nc(-c3sc(N)nc3C)cs2)c1 | 37.6%
CN(C)c1ccc(C2CC(=O)NC3=C2C(=O)CC(C)(C)C3)cc1 (stereo not drawn) | -6.4%
COc1cc(Cl)c(C)cc1NC(=O)CSc1nc2ccccc2o1 | -5.2%
COC(=O)C(C)NC(=O)C(C)NC(=O)OCc1ccccc1 (stereo not drawn) | 8%
CCOC(=O)C1=C(C)NC2=C(C(=O)CCC2)C1c1cc(OC)ccc1OC (stereo not drawn) | 1.4%

SMILES | cytotoxicity
CCOC(=O)N1CCC(NC(=O)Cn2cccc2C(=O)c2ccccc2)CC1 | -6.2%
COc1ccc(-n2nnnc2S(=O)(=O)CC(=O)N2CCCCC2)cc1 | 56.8% (active)
CCCCN(C)S(=O)(=O)c1ccc(C(=O)Nc2nnc(CSC)o2)cc1 | -2%
CCOc1ccc(-c2[nH]ncc2Oc2ccccc2OC)c(O)c1 | 61.4% (active)
C=CCn1c(C)cc(C(=O)CSc2nnc(Cc3ccccc3)o2)c1C | -7.3%
COc1ccc(N=C2SC(CC(=O)Nc3ccc(OC)cc3OC)C(=O)N2C)cc1 (stereo not drawn) | -10.8%
O=C(NCc1ccco1)C(Cc1ccccc1)N1C(=O)c2ccccc2C1=O (stereo not drawn) | -12.8%
Oc1ccc(CN2CCN(Cc3ccccc3)CC2)c2cccnc12 | 6.1%
CCOC(=O)c1[nH]c(C)c(C(=O)N2CCc3ccccc32)c1C | 57.6% (active)
COc1ccc(C(=O)c2ccc(OC)c(N)c2)cc1N | 66.7% (active)
CC(C)Cc1nc(N2CCOCC2)c(C#N)c2c1CCC2 | 64.8% (active)
O=C(c1cc(-c2cccs2)on1)N1CCN(c2ccccc2)CC1 | 50.8% (active)
Cc1sc2nc3c4ccccc4c(NCc4ccco4)nn3c(=O)c2c1C | 66% (active)
CC(=O)NCc1nc2ccccc2n1Cc1ccccc1C | -2.6%
O=C(Nc1sc2c(c1C(=O)O)CCCCC2)c1ccco1 | 3.9%
CC1CC(C)CN(C(=O)CCCn2c(=S)[nH]c3ccccc3c2=O)C1 (stereo not drawn) | -3.1%
Cn1nnnc1SCC(=O)N1CCN(c2cccc(Cl)c2)CC1 | 14.5%
Cc1ccc(NC(=O)CSc2nnc(COc3ccc(C#N)cc3)n2-c2ccccc2)cc1C | -3.3%
CN1CCN(S(=O)(=O)c2ccc(NC(=O)c3cccc(S(=O)(=O)N4CCCC4)c3)cc2)CC1 | -54.2%
COc1ccc(S(=O)(=O)Cc2ccc(C(=O)N3CCN(C(=O)c4ccco4)CC3)o2)cc1 | 1.6%
COc1cccc(-c2cc(C(=O)N3CCN(C(c4ccccc4)c4ccccc4)CC3)no2)c1 | -8.3%
CCOC(=O)CS(=O)(=O)c1ccc2ccccc2c1 | -6.4%
CCOC(=O)c1[nH]c(C)c(/C(O)=C2\C(=O)C(=O)N(CCCn3ccnc3)C2c2ccncc2)c1C (stereo not drawn) | 11.3%
Cc1c(C(=O)NCc2ccoc2)oc2ccc3c(c12)C(=O)CC(C)(C)O3 | 36.4%
CCOC(=O)C1=C(N2CCCCC2)c2cc3c(n2C1=O)CCCC3 | 3.2%

SMILES | cytotoxicity
COc1ccc(Cn2c(-c3ccco3)nc3oc4ccccc4c(=O)c3c2=O)cc1 | 8.5%
COc1ccccc1N1CCN(CC(=O)Nc2c(C)n[nH]c2C)CC1 | 0.8%
Cc1cc(/C=N\O)c(C)n1-c1ccncc1 | 3.4%
CCOC(=O)c1ccc(NC(=O)CCc2nc(-c3ccccc3)no2)cc1 | -8%
COc1cc2c(cc1NC(=O)CCCN1C(=O)CCC1=O)oc1ccccc12 | 15.2%
COc1ccc(C)cc1N(CC(=O)NC1CCCC1)C(=O)CCC(=O)Nc1cc(C)on1 | -5.7%
O=c1cc(-c2ccccc2)[nH]c2nc3ccccc3n12 | 31.4%
O=C(Cc1cn2ccsc2n1)NCc1ccccc1 | -14.8%
COc1ccc(Cl)cc1NS(=O)(=O)c1ccc(S(=O)(=O)N2CCCC2)cc1 | 19.4%
Cc1cc(C)c2[nH]c(=O)c(C(c3nnnn3Cc3ccc4c(c3)OCO4)N3CCC(C)CC3)cc2c1 (stereo not drawn) | -17.3%
Nn1c(-c2cccs2)nc2sc3c(c2c1=O)CCCC3 | -1.9%
CC(C)(C)NS(=O)(=O)c1ccc2nc(NC(=O)Cc3cccs3)sc2c1 | 73.1% (active)
O=S(=O)(NC1CCCC1)c1ccccc1Cl | -5.7%
CN(C)c1cccc(C(=O)Nc2cccc(F)c2)c1 | 2.1%
N=c1c(S(=O)(=O)c2ccccc2)cc2c(=O)n3ccccc3nc2n1Cc1ccco1 | 4.6%
CCOC(=O)CSc1nc2cc(OCC)ccc2cc1C#N | 56.4% (active)
COc1ccccc1N(CN1C(=O)c2ccccc2C1=O)C(=O)c1cccnc1 | -10%
CC(C)c1nc(SCC(=O)NCc2ccccc2)n[nH]1 | -9.2%
COc1ccc(C2CC(C(F)(F)F)n3nc(C(=O)Nc4ccc5c(c4)OCO5)cc3N2)cc1 (stereo not drawn) | -10.9%
FC(F)(F)c1ccc(N2CCN(c3ncnc4c3nnn4Cc3ccccc3)CC2)nc1 | 55.5% (active)
Cc1noc(C)c1S(=O)(=O)Nc1ccc(C(=O)N2CCN(c3ccc(Cl)cc3)CC2)cc1 | -5.4%
Cc1ccc(C(c2nnnn2Cc2cccs2)N2CCN(C(=O)c3ccco3)CC2)cc1 (stereo not drawn) | 2%
FC(F)(F)c1cccc(N2CCN(Cc3cccnc3)CC2)c1 | 21.8%
CCNC(=O)CP(=O)(c1ccccc1)c1ccccc1 | 1.9%
CC(C)(C)C1CCc2onc(C(=O)Nc3cnn(Cc4ccc(F)cc4)c3)c2C1 (stereo not drawn) | 81.6% (active)

SMILES | cytotoxicity
COc1ccc(C2=NOC(C(=O)NCCCN3CCOCC3)C2)cc1 (stereo not drawn) | 1.1%
COc1cccc2cc(C(=O)Nc3cccnc3N3CCOCC3)c(=O)oc12 | 7.3%
O=C(Nc1ccc(-c2nc3ccccc3o2)cc1)C1CCCO1 (stereo not drawn) | 5.9%
O=C(Cc1cn2ccsc2n1)Nc1nc2c(s1)CN(Cc1ccccc1)CC2 | -6.3%
CCOC(=O)C1C(c2cccc(Cl)c2Cl)NC(=O)NC1(O)C(F)(F)F (stereo not drawn) | 10.1%
COc1ccc(S(=O)(=O)n2nc(-c3cc(OC)c(OC)c(OC)c3)cc2N)cc1OC | 5.2%
C=CCn1c(NC(=O)c2ccccc2)c(C#N)c2nc3ccccc3nc21 | 65.2% (active)
COc1ccc(C2c3c(-c4ccccc4O)n[nH]c3C(=O)N2CCc2ccc(OC)c(OC)c2)cc1 (stereo not drawn) | 51.4% (active)
CCCn1nnc(NC(=O)c2cc3ccccc3o2)n1 | -13.2%
CC(=O)c1ccc(Oc2cc(C)nc(-n3nc(C)cc3C)n2)cc1 | 56.4% (active)
O=C(Nc1ccc2c(c1)OCCO2)C1CCN(C(=O)c2ccc(Br)cc2)CC1 | 4.7%
COc1ccc(-c2csc(NC(C)=O)n2)cc1OC | 10.2%
O=C(O)c1ccc(NS(=O)(=O)c2ccc3c(c2)OCCO3)cc1 | 1.7%
O=C(Nc1ccc2c(c1)OCCO2)C1CCCN(S(=O)(=O)c2cnc[nH]2)C1 (stereo not drawn) | -1.8%
COc1ccc(NC2=NC3(CCCCC3)N=C(N)N2)cc1 | 10.1%
Oc1ccc(CN2CCCc3ccccc32)c2cccnc12 | 36.7%
O=C(Nc1ccc2nc[nH]c2c1)c1ccco1 | 16.9%
O=C(Nc1nncs1)c1ccc(N2C(=O)C3C4C=CC(C4)C3C2=O)cc1 (stereo not drawn) | 10.1%
COc1cc(C2C3C(=O)N(c4ccccc4)C(=O)C3ON2c2ccccc2)ccc1O (stereo not drawn) | 3.7%
COc1ccc(CNC(=O)C2CCCN2S(=O)(=O)c2ccc(S(=O)(=O)N(C)C)cc2)cc1 (stereo not drawn) | -14.8%
CCS(=O)(=O)N1CCCC(C(=O)NCc2ccccc2Cl)C1 (stereo not drawn) | 14.1%
CCOC(=O)C1CCCN(Cc2cc(OC)c(O)c(OC)c2)C1 (stereo not drawn) | -5.4%
CCOC(=O)c1csc(NC(=O)c2ccc(S(=O)(=O)N(C)C)cc2)n1 | 5.4%
